Assay results as given in PubChem BioAssay AID1159580 (chemical genetic matrix, 2015).
Screen size: about 5,500 compounds; about 2,000 (36%) were called active. Another 18% or so got no clear call; they are omitted. Cut-off read from the data, not from the text of the source: active = normalized growth mostly below about 0.91 (no sharp cut-off); inconclusive = no clear call, values can overlap the other calls; inactive = mostly above about 0.92. The list shows a part of the results.

Test: chemical genetic growth profiling, strain panel (AID 1159580);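 note: tested at 20 µM; growth read once vehicle control cultures reached saturation at 30 °C; 1 = growth at the plate median or of vehicle wells; lower values mean less growth of the strain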
Conditions: S. cerevisiae deletion strains, growth OD

Measured: normalized growth

CC(C)NC[C@H](O)c1ccc(O)c(O)c1
inactive: locus YAL013W, strain DEP1, hits give low values 1.01 | locus YAL040C, strain CLN3, hits give low values 0.998 | locus YCL061C, strain MRC1 (second series), hits give low values 1 | locus YDR150W, strain NUM1, hits give low values 0.99 | locus YDR363W, strain ESC2, hits give low values 1 | locus YER002W, strain NOP16, hits give low values 1 | locus YGR078C, strain PAC10, hits give low values 1.01 | locus YNL175C, strain NOP13, hits give low values 1.02 | locus YNL197C, strain WHI3, hits give low values 1.01 | locus YNL224C, strain SQS1, hits give low values 1.01 | locus YOR083W, strain WHI5 (second series), hits give low values 1 | locus YPL055C, strain LGE1, hits give low values 0.97
